Sampled rows, rich in hits. Any-hit rate of the full collection: about 4.7%.
TRHR agonist = agonists of human TRH receptor | P34981 | TRHR cells, calcium flux fluo-8, FDSS agonist mode | activation, % at 2 µM | 360,000 compounds, 0.18% hits; also: 0% is about no effect
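TRHR-expressing cells, plated overnight in medium with 10% serum, were loaded with fluo-8 calcium dye at room temperature. After a 10 s baseline, library compound was pin-added and calcium release was recorded kinetically (ex 480/em 530) as agonist response.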
D1 antagonist = antagonists of human D1 dopamine receptor; HEK293 TREx D1 cells, calcium flux, dopamine EC80; hits give low values; activity change, negative = inhibition, % at 10 µM; 360,000 compounds, 3.2% hits; AID 504652; in the data active = activity change below about -30%; also: % is scaled to controls: 0 for no effect and ±100 for the full control effect
Target sequence (P21728 whole entry, looked up): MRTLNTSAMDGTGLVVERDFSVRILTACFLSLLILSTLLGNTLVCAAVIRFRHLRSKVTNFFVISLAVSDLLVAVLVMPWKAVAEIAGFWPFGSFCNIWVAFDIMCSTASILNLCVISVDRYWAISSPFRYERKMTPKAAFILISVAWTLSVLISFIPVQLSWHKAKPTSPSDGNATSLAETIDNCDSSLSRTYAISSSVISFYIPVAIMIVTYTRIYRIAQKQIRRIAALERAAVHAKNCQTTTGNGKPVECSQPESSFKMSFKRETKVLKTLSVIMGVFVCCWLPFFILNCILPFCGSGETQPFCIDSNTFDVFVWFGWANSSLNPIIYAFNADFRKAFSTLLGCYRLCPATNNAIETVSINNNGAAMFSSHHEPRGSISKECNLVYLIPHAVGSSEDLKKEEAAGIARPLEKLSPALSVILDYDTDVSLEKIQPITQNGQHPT
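HEK293 T-REx cells expressing inducible, force-coupled D1 receptor; no-wash Ca dye, 30–90 min RT. Cmpd → 180 s read at 1 Hz → EC80 DA → 180 s read.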
D1 PAM = human D1 dopamine receptor positive modulation; P21728; HEK293 TREx D1 cells, calcium flux, dopamine EC20 potentiation; potentiation, % at 10 µM; 360,000 compounds, 0.036% hits; AID 504651; in the data active = potentiation above about 30%; also: 0% is about no effect
TRHR PAM = allosterically enhances the human TRH receptor; P34981; TRHR cells, fluo-8 calcium fluorescence, EC20 TRH enhancement; enhancement, % at 2 µM; 360,000 compounds, 0.66% hits; in the data active = enhancement above about 30%; also: 0% is about no effect
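TRHR-expressing cells loaded with fluo-8 calcium dye were read kinetically (ex 480/em 530) during compound addition, then stimulated with an EC20 of TRH (10 nM final). Enhancement of the Gq-mediated intracellular calcium response was scored.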
D1 agonist = human D1 receptor agonism. P21728. HEK293 T-REx D1 cells, calcium flux, agonist mode. activation, % at 2 µM. 360,000 compounds, 1% hits; also: 0% is about no effect
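Agonism was scored from calcium flux recorded over 180 s (1 read/s) after pintool compound addition, following a 10-cycle baseline. Cells were inducible force-coupled HEK293 TREx D1, plated overnight at 30 C and loaded with no-wash calcium dye.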
Starred values were filed as active, the others as inactive; · = no result shown; ! = not confirmed by another sample. Rule as the data show it, unless noted: active = activation above about 30%; inactive = the rest.

SMILES	TRHR agonist	D1 antagonist	D1 PAM	TRHR PAM	D1 agonist
N#Cc1ccccc1NC(=O)CSC1=Nc2ccccc2C2CC=NN12 (stereo not given)	0.0	-7.2	-5.7	4.0	1.4
Cc1ccc(C)c(Cn2c3ccccc3c3cnn(CC(=O)NC4CCC(C)CC4)c(=O)c32)c1 (stereo not given)	-2.5	-3.5	0.9	9.2	2.8
CCOc1ccc(S(=O)(=O)NCCC(=O)NCC(c2ccc(OC)cc2)N2CCCCC2)cc1 (stereo not given)	-0.2	2.7	-1.9	12.2	2.0
NC(=O)c1cc(S(=O)(=O)Nc2cccc(F)c2)co1	0.1	-45.8*	2.9	3.2	1.4
O=C(NCc1ccco1)C1CCCCN1S(=O)(=O)c1ccc(F)cc1 (stereo not given)	0.8	-38.7*	-6.2	2.6	-0.2
CN(C)c1ccc(/C=N/N(CCO)C2=NS(=O)(=O)c3ccccc32)cc1	3.6	6.6	1.6	7.0	40.4*
CCOc1ccc(NC(=O)Cn2cnc3nc4c(cc3c2=O)CCCC4)cc1	-0.3	12.5	0.8	-0.3	-0.4
O=c1c2ccccc2[nH]c(=S)n1CCN1CCCCC1	0.3	8.6	-13.3	-2.8	0.3
CCOC(=O)c1c(-c2cccs2)csc1NC(=O)C(C)(C)C	-0.5	8.7	8.8	-0.3	33.7*
COC(=O)c1ccc(NC(=S)NCCc2ccccc2)cc1	0.3	-10.1	-8.4	2.7	11.9
CC(C)/C=C1\CC/C(=C\c2ccc(N(C)C)cc2)C1=O	94.3*	-30.9*	2.5	17.5	243.0*
CCOc1ccc(NC(=O)C(C)Oc2ccc(C#N)cc2)cc1S(=O)(=O)N1CCCC1 (stereo not given)	5.0	-0.1	-3.7	-0.8	37.6*
CC(=O)N1CCCC1c1nc2ccccc2n1Cc1c(F)cccc1Cl (stereo not given)	0.3	-0.9	-1.0	1.0	-1.2
Cc1ccc(NC(=O)C2=CC(c3ccc(C)cc3)=NS(=O)(=O)N2C)cc1	0.3	-2.2	-5.7	-2.1	15.6
O=C(CNC(=O)c1cccc(Cl)c1)OC(C(=O)Nc1cc(C(F)(F)F)ccc1Cl)c1ccccc1 (stereo not given)	-0.2	-1.7	-1.0	11.2	12.3
CNC(=O)c1c(NC(=O)c2ccc(S(=O)(=O)N3CCCC3)cc2)sc2c1CCN(C(C)C)C2	46.5*	4.3	-0.9	3.2	88.7*
CCN(CC)S(=O)(=O)c1ccc2c(c1)N(CC(=O)Nc1ccc(OC)cc1)C(=O)CS2	-0.2	10.5	-2.5	-0.6	-0.5
Clc1ccc(Cn2c(/C=C/c3ccco3)nc3ccccc32)cc1	0.0	-8.8	-5.7	-2.7	2.7
Cc1ccc(NC(=O)Cc2ccc3c(c2)CCCC3)cc1C	0.2	-30.7*	-0.5	0.7	3.1
CN(c1ccccc1)S(=O)(=O)c1nnc(NC(=O)C2CCCCC2)s1	0.5	-36.6*!	-5.3	-0.6	7.4
COc1ccc(C2CC(=O)N(CC(=O)Nc3cc(C)ccc3C)c3ccccc3S2)cc1 (stereo not given)	0.2	1.9	-0.2	-6.0	0.2
CCOc1ccc(Cl)cc1CNCCCSc1nc(C)cc(C)n1	-1.8	-38.3*	-6.7	-7.5	21.0
COc1cc(C(=O)Nc2ccc3nc(N4CCOCC4)sc3c2)cc(OC)c1OC	1.0	-22.3	4.5	10.7	0.8
Cc1ccc(N(C(C)C(=O)N2CCN(Cc3ccccc3)CC2)S(C)(=O)=O)cc1 (stereo not given)	-4.0	8.3	-0.9	36.7*	12.7
Cc1ccc(NC(=O)C(OC(=O)c2ccc(O)cc2)c2ccccc2)cc1Cl (stereo not given)	0.8	-41.0*	2.8	-4.1	7.6
SMILES	TRHR agonist	D1 antagonist	D1 PAM	TRHR PAM	D1 agonist
COc1ccccc1C(=O)NC(=O)COC(=O)CN1C(=O)NC2(CCCCC2C)C1=O (stereo not given)	-0.4	7.7	0.0	3.6	1.5
COc1ccc(C2C=C(c3ccc(C)cc3)Nc3c(C(=O)Nc4ccccc4)cnn32)cc1 (stereo not given)	0.1	10.1	-0.1	-6.7	3.4
Cc1ccc(NC(=O)Cn2c(-c3nonc3N)nc3ccccc32)c(Br)c1	2.1	-9.9	4.7	0.1	1.6
CCOC(=O)CC1C(=O)NCCN1c1nc2ccc(C)cn2c(=O)c1/C=C1\SC(=S)N(C(C)CC)C1=O (stereo not given)	105.2*	-47.3*	33.7*	13.3	583.8*
O=C(CSc1ccccc1)N1CCN(c2ccccc2)CC1	2.4	-33.7*	-5.0	-1.1	-1.2
Cc1nn(-c2ccc(F)cc2)c(-n2cccc2)c1C(=O)NCCCN1CCN(c2cccc(Cl)c2)CC1	0.2	-33.0*	-3.6	2.1	6.2
CC(=O)N1CCn2c3c(c4cc(C)ccc42)CCCC31 (stereo not given)	-0.6	-15.0	-2.5	-18.4	1.0
CC(=O)Nc1ccc(CN2CCN(C3CCCCC3)C(CCO)C2)cc1 (stereo not given)	0.5	-6.5	-4.0	7.4	35.8*
COc1ccc(NC(=O)CCS(=O)(=O)c2cc(Br)cc3c2N(C(C)=O)CC3)c(OC)c1	0.0	7.6	-3.4	-0.8	-0.3
CCC(=O)N1c2ccccc2CC1C(=O)NCCN1CCN(c2cc(Cl)ccc2C)CC1 (stereo not given)	-0.3	2.1	-0.5	2.1	-0.4
COc1ccccc1NC(=O)c1sc2cccc(Cl)c2c1Cl	-0.1	5.7	-0.8	-5.6	0.7
COc1ccc(C(=O)Nc2cnc3ccccn3c2=O)cc1	0.2	-77.3*!	-0.1	-7.4	1.7
Nc1c(C(=O)Nc2ccc(F)cc2)sc2nc(-c3cccs3)cc(C(F)(F)F)c12	100.2*	-44.1*	-1.5	20.1	265.5*
CC1CCN(CCCOc2ccc(Br)cc2Cl)CC1	1.2	-67.9*	-5.0	-8.7	51.6*
CC(C)c1ccc(NC(=O)CN2C(=O)CSc3ccc(S(=O)(=O)N4CCCC4)cc32)cc1	0.7	7.4	0.1	-1.4	1.8
Cc1ccc(-c2cn3c(n2)sc2cc(C(=O)N4CCCCC4)ccc23)cc1	0.7	15.4	0.2	-9.7	2.7
CN1C(=O)/C(=C\c2cccc(OCc3ccccc3)c2)SC1=S	0.5	-33.9*	-2.8	4.3	1.3
COc1ccc(N2CCN(S(=O)(=O)c3ccc(C4CCCCC4)cc3)CC2)cc1	0.8	-7.8	-1.1	-2.7	-0.7
COc1ccc(-c2noc(CSc3nnc(-c4ccccc4)n3C)n2)cc1	-0.5	-2.5	0.7	2.2	6.0
CN(C)CCN1C(=O)C(O)=C(C(=O)c2cc3ccccc3o2)C1c1cccc(Br)c1 (stereo not given)	-0.1	-38.3*	-4.1	-0.1	0.1
O=C(c1ccccc1)c1ccc(N2CCNCC2)cc1	3.5	-74.5*	-16.4	-1.2	7.2
CCc1ccccc1NC(=O)N1CCN(c2cc(-c3noc(C)n3)ccc2C)CC1	-0.3	6.7	-1.0	-6.4	1.0
CC(=O)c1ccc(NC(=O)CO/N=C(\C)c2cccs2)cc1	-0.1	-35.6*	-1.3	-3.0	2.5
O=C(Cn1ncc2c(Cl)cccc21)NCc1cccc(F)c1	-1.1	-81.4*	-4.5	3.7	-0.2
CCOC(=O)/C(C#N)=C/c1c(N2CCN(C)CC2)nc2c(C)cccn2c1=O	0.4	-6.3	-5.7	-3.2	1.2

Bioassay records as filed in PubChem BioAssay.
